Compound activity deposited in PubChem BioAssay by Sanford-Burnham Center for Chemical Genomics.
Rows were chosen to be rich in hits. Some 2.6% of all compounds tested hit in one or more screens of this group.
PHOSPHO1 inh = inhibitors of human PHOSPHO1 phosphatase; inhibition, % at 13.3 µM; AID 1565; hit rate 1.1% among 290,000; recombinant PHOSPHO1, absorbance phosphatase assay; in the data active means inhibition above about 60%
MLLE-PAM2 inh = blocks PAM2 peptide binding to the PABP1 MLLE domain | P11940 | GST-MLLE / FITC-PAM2 fluorescence polarization | inhibition, % at 20 µM | hit rate 0.36% among 360,000; in the data active means inhibition above about 35%, passing the limit was not always enough
eIF4H FP inh = inhibitors of RNA binding by human eIF4H; Q15056; eIF4H fluorescence polarization binding assay; inhibition, % at 35 µM; hit rate 0.94% among 290,000; AID 2012;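 further: calls also rest on retests at 20 µM and on dose response follow-up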
PABP FP inh = blocks human PABP binding to poly(A) RNA; fluorescence polarization; calls only at 35 µM; hit rate 1% among 290,000;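 further: calls also rest on retests at 20 µM and on dose response follow-up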
APOBEC3A inh = blocks human APOBEC3A ssDNA deamination | P31941 | recombinant A3A, FAM/TAMRA ssDNA deamination fluorescence | inhibition, % at 20 µM | hit rate 0.41% among 330,000 | AID 493011;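 active means at least 40% inhibition at 20 µM here, with at most 30% in a related deaminase screen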
Target sequence (P31941 whole entry, looked up): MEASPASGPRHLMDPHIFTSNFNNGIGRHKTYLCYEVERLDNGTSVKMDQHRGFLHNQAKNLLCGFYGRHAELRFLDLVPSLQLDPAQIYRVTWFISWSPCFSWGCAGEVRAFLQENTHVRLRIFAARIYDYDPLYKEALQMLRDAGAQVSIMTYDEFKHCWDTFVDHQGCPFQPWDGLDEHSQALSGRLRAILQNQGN
APOBEC3G inh = inhibitors of human APOBEC3G DNA deaminase; recombinant A3G, ssDNA deamination FAM/TAMRA fluorescence; inhibition, % at 20 µM; hit rate 0.28% among 330,000; AID 493012;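 active means inhibition of at least 40% at 20 µM, with no more than 30% in the related APOBEC3A deaminase screen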
A number is an active result; . = inactive; ? = inconclusive; / = not tested or not shown; + = active, no number. Unless noted, how the calls were made is not given here.

SMILES	PHOSPHO1 inh	MLLE-PAM2 inh	eIF4H FP inh	PABP FP inh	APOBEC3A inh	APOBEC3G inh
Cc1ccc(S(=O)(=O)N2CN(Cc3ccco3)c3nc4ccccc4nc32)cc1C	.	.	.	.	.	.
COc1cccc(/C=C2\SC(=S)N(CCCC(=O)Nc3cc(C)on3)C2=O)c1	.	.	?	+	.	.
Cn1c(CCN2CCOCC2)nc2cc(NC(=O)c3cccs3)ccc21	64	.	.	.	.	.
CCOC(=O)CSC1=C(C#N)C(=O)NC(c2ccc(OC)cc2)S1 (stereo unspecified)	87	.	.	.	.	.
NS(=O)(=O)c1ccc(NC(=O)COC(=O)Cn2cnc3ccccc3c2=O)cc1	/	.	/	/	.	.
Cc1ccccc1Cn1cnc2c(cnn2C(C)(C)C)c1=O	.	.	.	.	.	.
O=C(NCCS(=O)(=O)NC1CCCC1)c1ccccc1	/	.	/	/	.	.
O=C(Nc1ccc([N+](=O)[O-])cc1)Nc1nc(-c2ccc(Cl)s2)cs1	.	.	.	.	/	/
NC(=O)C1CCN(C(=O)c2ccc(NS(=O)(=O)/C=C/c3ccccc3)cc2)CC1	/	.	/	/	/	/
O=C(CC1Sc2ncnn2C1=O)Nc1ccc(Cl)cc1 (stereo unspecified)	.	/	.	.	.	.
S=c1[nH]ncn1/N=C/c1ccccn1	98	.	.	.	.	.
Cc1ccc(NC(=O)c2cc(-c3cc(C)c(C)cc3O)n[nH]2)cc1C	.	.	.	.	.	.
Cc1ccccc1Nc1nnc(SCC(=O)NC(=O)NCc2ccco2)s1	82	.	59	.	.	.
CCCS(=O)(=O)NC(=O)C1(C)CCCN(C(=O)c2cc(OC)ccc2Br)C1 (stereo unspecified)	/	.	/	/	/	/
CN1CCC(N(C)S(=O)(=O)c2ccc(NC(=O)COc3ccc(F)cc3Cl)cc2)CC1	.	.	.	+	.	.
c1ccc(-c2nc3nonc3nc2-c2ccccc2)cc1	67.4	.	.	.	.	.
CCCCCN1CN(S(=O)(=O)c2cccs2)c2nc3ccccc3nc21	.	.	.	.	.	.
Cc1ccc(-n2[nH]c(C)c(C=Nc3ccc4[nH]c(=O)[nH]c4c3)c2=O)cc1C	.	67	.	.	.	.
Cc1ccc(/C=N/Nc2cccc3cccnc23)c(O)c1	98	.	.	.	.	.
CCOC(=O)CNC(=O)CSc1nc2nc(C)c(Br)cc2[nH]1	74	.	.	.	.	.
Cc1occc1-c1nnc(SCC(=O)N2CCCC(C)C2)o1 (stereo unspecified)	/	.	/	/	.	.
Cc1ccc(Sc2ncccc2COC(=O)NC(C)C)cc1	.	.	+	+	.	.
CC(NC(=O)Cc1ccc(S(=O)(=O)N2CCOCC2)s1)c1ccc(Br)cc1 (stereo unspecified)	/	.	/	/	/	/
COCCN(Cc1ccccc1)C(=O)c1cccc(S(=O)(=O)N2CCN(Cc3ccccc3)CC2)c1	/	.	/	/	/	/
CCn1c(C)c(C(C)=O)c(N2CCN(c3cccc(Cl)c3)CC2)nc1=S	76	.	?	?	.	.
SMILES	PHOSPHO1 inh	MLLE-PAM2 inh	eIF4H FP inh	PABP FP inh	APOBEC3A inh	APOBEC3G inh
CN(C)CCNC(=O)c1cccc(-c2cnc3c(NC=O)cc(/C=C/c4ccccc4)cn23)c1	/	.	/	/	/	/
O=C(COc1ccccc1)Nc1nnc(S(=O)(=O)N2CCCCCC2)s1	.	.	.	.	.	.
Cc1sc2nc(COC(=O)c3ccc(N4CCCC(C)C4)c([N+](=O)[O-])c3)[nH]c(=O)c2c1C (stereo unspecified)	.	.	.	.	.	.
O=C(N/N=C/c1ccncc1)c1cc([N+](=O)[O-])cc([N+](=O)[O-])c1O	.	.	76	.	.	.
CCn1c2ccccc2c2cc(NC(=O)CSc3nnc(-c4ccccc4OC)n3N)ccc21	78	.	.	.	.	.
Cc1cc(C(=O)NNC(=O)c2ccc(NC(=O)CC#N)cc2)c(C)o1	/	.	/	/	.	.
CC(C)(C)OC(=O)CN1C(=O)S/C(=C\c2ccc(-c3cccc(C(=O)O)c3)o2)C1=O	.	/	65	.	45	.
Brc1ccc(Nc2nc3ccccc3n3nnnc23)cc1	.	/	79	+	.	.
O=C(O)Cc1ccc(N=Nc2c(O)c(C(=O)O)cc3ccccc23)cc1	.	.	77	+	.	.
CN(C)c1ccc(NC(=O)COC(=O)CCC(=O)c2ccc(F)cc2)cc1	99.7	.	.	.	.	.
Oc1ccc2ccccc2c1C=Nc1ccc(Cl)cn1	.	.	85	+	.	.
CCN1C(=O)C(=O)N(CC(=O)NC(C)CCc2ccccc2)C1=O (stereo unspecified)	/	.	/	/	.	.
Cc1ccc2[nH]cc(CCNC(=O)c3cccs3)c2c1	.	.	.	.	.	.
CC1=NN(C(=O)c2ccc(C)cc2)C(O)(C(F)(F)OC(F)(F)F)C1 (stereo unspecified)	.	.	.	.	.	.
COc1ccc(OC)c(Nc2nc(-c3sc(N)nc3C)cs2)c1	.	.	.	.	.	.
Cc1nc(N2CCCCC2)c2sc(=S)n(C)c2n1	.	.	.	.	.	.
COCCn1c(C)cc(C2=NNC(=Nc3ccc(OC)cc3)SC2)c1C	.	.	.	.	.	.
Cc1ccsc1C(=O)N(CC(C)C)c1c(N)n(Cc2ccccc2)c(=O)[nH]c1=O	.	.	.	.	.	.
CC(NC(=O)/C(C#N)=C/c1ccc(OCC(=O)O)cc1)c1ccccc1 (stereo unspecified)	.	.	.	+	.	.
N#Cc1c(NC(=O)c2ccc([N+](=O)[O-])o2)sc2c1CCC2	.	.	.	.	.	.
CCOC(=O)c1[nH]c2ccccc2c1NC(=S)Nc1cccc(C)c1C	.	41.0	.	.	.	.
COc1ccccc1N1CCN(C2CCCN(C(=O)CN3CCCC3=O)C2)CC1 (stereo unspecified)	.	.	.	.	.	.
CC(C)(C)c1ccc(S(=O)(=O)NC(=O)C2(C)CCN2C(=O)Cc2ccccc2Cl)cc1 (stereo unspecified)	/	.	/	/	/	/
CCOC(=O)c1ccc(-n2c(N)c(C(=O)NCC3CCCO3)sc2=S)cc1 (stereo unspecified)	76	.	.	.	.	.
COc1cc(/C=C2\SC(=O)N(CC(=O)Nc3ccc(C)cc3)C2=O)cc(Cl)c1OCC(=O)O	.	.	89	.	.	.
O=C(NC1CCCCC1)NC1CCN(C(=S)NCc2ccco2)CC1	81.6	.	.	.	.	.
Cc1cc(C(=O)NC(C)C2CCCO2)no1 (stereo unspecified)	60	.	.	.	.	.
